Screens from PubChem.
In the library only some 0.5% were active in any assay of this set; here they are far more common.
phage Ecoli inh = E. coli growth loss with phage present; AID 651602; inhibition, % at 11.9 µM; 360,000 compounds, 0.26% hits; growth absorbance; in the data active means inhibition above about 11%
AddAB inh = less growth of phage-infected E. coli with AddAB | inhibition, % at 11.9 µM | 330,000 compounds, 0.29% hits | AID 435030 | E. coli expressing H. pylori AddAB, absorbance growth; in the data active means inhibition above about 12%;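 further: 0% = vehicle wells of infected cells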
E coli growth-1 = bacterial growth inhibition, counter-screen for AddAB inhibitors; E. coli V3065 growth, OD600 absorbance, 18 h; inhibition, % at 11.9 µM; 330,000 compounds, 0.27% hits;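 active means inhibition above the campaign's mean inhibition across all tested compounds plus 3 SD, cut at about 9.9% in these data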;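 further: uninfected addAB+ strain grown without phage in ampicillin broth; 0% = DMSO wells and 100% = ciprofloxacin 0.95 µg/ml wells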
E coli growth-2 = blocks Escherichia coli growth; OD600, 23 h; stronger effect = lower value; OD600 absorbance (test concentration not listed); 330,000 compounds, 0.21% hits; AID 1053175;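 active means OD600 absorbance below the run mean of sample wells minus 3.6 SD, in any replicate, cut at about 0.56 in these data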
Tat export inh = inhibitors of E. coli Tat protein transport; inhibition, % at 10 µM; E. coli MC4100 TorA-mCherry Tat export, fluorescence; AID 488895; 340,000 compounds, 0.036% hits;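 active means mean replicate inhibition at least 50% and at least half of replicates individually reaching 50%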;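 further: exported cargo escapes ClpAP degradation while cytoplasmic cargo is degraded and loses fluorescence; 0% = median of neutral control wells and 100% = median of NaSCN control wells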
An asterisk follows results filed as active; ? = inconclusive; nt = no result given.

SMILES	phage Ecoli inh	AddAB inh	E coli growth-1	E coli growth-2	Tat export inh
COc1ccc(CC(N)C(=O)NC2C(CO)OC(n3cnc4c(N(C)C)ncnc43)C2O)cc1 (configuration not stated)	nt	nt	nt	0.3*	nt
CC(=NNC(=S)Nc1ccc(C)cc1)c1ccccn1	13*	nt	nt	nt	8
Cc1cc(-c2n[nH]c(=S)n2N=C/C=C/c2ccccc2)n[nH]1	nt	nt	nt	0.69	nt
COc1cc2nc(N(C)C)nc(N)c2cc1OC	0	1	-2	0.76	-4
CN(C)c1ccc(/C=C/c2ccc3c4ccccc4ccc3[n+]2-c2ccccc2)cc1	17*	nt	nt	0.24*	-335
CCn1cc(C(=O)OCC(=O)NCc2ccccc2Cl)c(=O)c2ccc(C)nc21	1	0	3	0.51*	0
Cc1cc(C)nc(N=C(N)Nc2ccc(-c3ccccc3)cc2)n1	nt	nt	nt	0.53*	nt
C=CC[n+]1ccc(/C=C2\C=Cc3cc(C)ccc3N2CC)c2ccccc21	nt	nt	nt	0.44*	-173
COC(=O)c1ccc(NC(=O)Nc2ccc(F)cc2)cc1	4	4	3	0.51*	-5
Cc1ccc(Nc2nc(N)c3ccccc3n2)cc1Cl	1	3	1	0.44*	-6
CCCc1cc(=O)n2[nH]cc(-c3ccc(Cl)cc3)c2n1	-5	nt	nt	0.35*	-3
O=c1[nH]c(=O)n(C2CC(O)C(CO)O2)cc1Br (configuration not stated)	11	nt	nt	nt	1
O=C(CN1C(=O)COc2ccccc21)NNC(=O)Nc1ccccc1F	2	3	-1	0.69	-6
COc1ccc2c(c1)OC(c1cccc(C(F)(F)F)c1)C(OC(=O)NC1CCCc3ccccc31)C2=O (configuration not stated)	nt	nt	nt	0.72	nt
CCC(CC)C1C(C#N)=C(N)Oc2cc(C)oc(=O)c21 (configuration not stated)	0	4	3	0.66	-2
O=c1ccc2ccccc2c2ccccc12	0	nt	nt	nt	nt
O=C(CSc1nnc(-c2ccccc2)n1-c1ccc(Cl)cc1)N/N=C/c1ccco1	4	-7	11*	nt	4
CC(=O)NC(c1cc(Cl)c2cccnc2c1O)C1CC1 (configuration not stated)	6	0	3	0.68	0
COc1ccc(NC(=O)c2ccc(Br)o2)cc1	4	5	2	0.66	-18
O=C(CCC(=O)Nc1ccc(Cl)cc1Cl)NN=Cc1ccc([N+](=O)[O-])o1	nt	nt	nt	0.41*	nt
Cc1cn([C@H]2C[C@H](O)[C@@H](COS(=O)(=O)O)O2)c(=O)[nH]c1=O	0	1	0	nt	-8
Cc1ccc(Nc2cc(C)nn2-c2nc(C)cc(=O)[nH]2)cc1	nt	2	2	0.49*	-14
Cc1cccc(NC(c2ccc(O)cc2)c2ccc3ccc(C)nc3c2O)n1 (configuration not stated)	6	3	-1	0.69	-4
O=C1C2C3C=CC(C4CC34)C2C(=O)N1N=Cc1ccc([N+](=O)[O-])o1 (configuration not stated)	nt	nt	nt	0.5*	nt
CC(C)c1ccc2c(c1)CCC1C(C)(CN)CCCC21C (configuration not stated)	9	4	-1	0.48*	-8
SMILES	phage Ecoli inh	AddAB inh	E coli growth-1	E coli growth-2	Tat export inh
COC(=O)[C@]1(C)NC(c2ccc(-c3ccc(OC)cc3)cc2)C2C(=O)N(C)C(=O)C21 (some centres not stated)	nt	nt	nt	0.65	nt
CCc1ccc(Nc2c([N+](=O)[O-])c(=O)oc3ccccc23)cc1	1	3	3	0.64	0
O=C(Oc1c(CN2CCOCC2)cc(Cl)c2cccnc12)c1ccccc1	3	-3	-2	0.68	16
O=C(COC(=O)Cc1c[nH]c2ccccc12)Nc1c(Cl)cccc1C(F)(F)F	0	3	-3	0.67	5
O=C(C1=CC(c2ccccc2)CC(OCc2ccc(CO)cc2)O1)N1CCN(Cc2ccccc2)CC1 (configuration not stated)	nt	nt	nt	0.69	nt
O=S1(=O)CCOCC(c2ccccc2)N1Cc1ccccc1F (configuration not stated)	nt	nt	nt	0.61	nt
O=C(Nc1nc2ccccc2s1)c1ccc([N+](=O)[O-])o1	3	5	6	0.66	-11
O=[N+]([O-])c1ccc(NC(=S)NCCc2ccc(F)cc2)cc1	9	11	10	0.46*	-14
C#CCOCCOCCOCCNc1nc(N2CCN(C(=O)C(CC(N)=O)n3cc(C(N)CC(N)=O)nn3)CC2)nc(N2CCN(C(=O)C(CC(N)=O)n3cc(C(N)CC(N)=O)nn3)CC2)n1 (configuration not stated)	nt	nt	nt	0.65	nt
Nc1c(S(=O)(=O)c2ccccc2)c2nc3ccccc3nc2n1N=Cc1cccc(O)c1	nt	nt	nt	0.76	nt
O=C(NN=Cc1ccccc1C(=O)O)C(=O)N1CCCCC1	nt	nt	nt	0.73	nt
c1ccc(Nc2nc(NCC3CCCO3)c3ccccc3n2)cc1 (configuration not stated)	1	2	1	0.47*	-21
C/C(CC(=O)Nc1cc(C)ccn1)=N\NC(=O)c1cccc(C)c1O	11*	10	7	nt	3
CN1CCN(C2=Cc3cc(Cl)ccc3Sc3cc(F)ccc32)CC1	3	1	-2	0.36*	-2
Cc1cc(C)c(S(=O)(=O)/N=C2/C=C(Sc3ncn[nH]3)C(=O)c3ccccc32)cc1C	11*	5	4	nt	-9
CN(C)C1C(=O)C(C(N)=O)=C(O)[C@@]2(O)C(=O)C3=C(O)c4c(O)ccc(Cl)c4C(O)C3CC12 (some centres not stated)	nt	nt	nt	0.063*	nt
C=CCSC(=S)NC1CCS(=O)(=O)C1 (configuration not stated)	3	4	-2	0.5*	-21
Clc1ccc2c(c1)C(N1CCNCC1)Cc1ccccc1S2 (configuration not stated)	nt	-1	-1	0.55*	9
CN1CCCC1CCNC(=O)c1c(-c2ccsc2)sc2ccccc12 (configuration not stated)	nt	nt	nt	0.68	nt
O=C(Nc1ccc([N+](=O)[O-])cc1)c1cccc(S(=O)(=O)Nc2cccnc2)c1	3	1	-1	nt	-7
CC(C)(C)OC(=O)CC1CC=CCC(CC(=O)N(CCO)Cc2ccccc2)C(=O)NC(Cc2ccccc2)COC1=O (configuration not stated)	nt	nt	nt	0.72	nt
CCCCCCCCCCCCCCCC(O)C[N+](C)(C)CCO (configuration not stated)	3	nt	nt	nt	52*
O=C(NC=NOCc1cccc(C(F)(F)F)c1)N1OCC2COc3ccc4ccccc4c3C21 (configuration not stated)	nt	nt	nt	0.73	nt
COC(=O)C1=C(C)N(Cc2ccccc2)C(=O)NC1c1ccc(Br)cc1 (configuration not stated)	nt	nt	nt	0.71	nt
O=C(CSc1ccc(-c2ccccn2)nn1)c1ccc(F)cc1	4	8	11*	0.7	0
SMILES	phage Ecoli inh	AddAB inh	E coli growth-1	E coli growth-2	Tat export inh
Cc1ccccc1OCC(=O)NN=C1CC(=O)CC(C)(C)C1	nt	nt	nt	0.67	nt
CCCCCCCCCCCCCCCCn1cc[n+](C)c1	2	0	-3	0.066*	?
CCn1cc(C(=O)NCc2ccccc2OC)c(=O)c2ccc(C)nc21	nt	-2	4	0.75	nt
Cn1ncc(C#N)c1N=CN1CCOCC1	nt	nt	nt	0.7	nt
CCC(Nc1ccc(OC)cc1)C(=O)NN=Cc1ccc([N+](=O)[O-])cc1 (configuration not stated)	nt	nt	nt	0.7	nt
CCOc1ccc(Nc2c3ccccc3nc3ccccc23)cc1	5	9	10	0.52*	-8
O=C1CN(N=Cc2ccc([N+](=O)[O-])o2)C(=O)N1	nt	nt	nt	0.46*	nt
COc1cc(/C=C/C(=O)/C=C(O)/C=C/c2ccc(O)c(OC)c2)ccc1O	9	11	10*	nt	-5
CCn1cc(C(=O)O)c(=O)c2cnc(N3CCN(C(=S)NC(=O)c4ccc(Br)cc4)CC3)nc21	nt	3	1	0.46*	nt
